# Source: PubChem BioAssay (EPA / NIEHS)
# Several values for one entry are separate records, joined by “and”; a condition that tells them apart may be missing. Equal entries are not always repeated. Records with an inconclusive call do not appear. The source holds several records for some structures; these can differ, active in one and inactive in another. Activity calls are given as the source filed them. Rule for the calls, unless noted: active = hit-call score of the fitted dose curve at least 0.9, where 1 is the maximum; inconclusive = response in the unintended direction; inactive = score below 0.9.
# Tests used:
# [1] = target: mouse Estrogen Receptor alpha (Era), Esr1 (gene 13982) (UniProt P19785); test: NVS_NR_mERa: NovaScreen (NVS) Nuclear Receptor Binding Assay for mouse Estrogen Receptor alpha (Era) (AID 2283378);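 note: hit means loss of bound radioligand signal relative to DMSO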
# mouse Estrogen Receptor alpha (Era), Esr1 (gene 13982), sequence (P19785 whole entry, looked up): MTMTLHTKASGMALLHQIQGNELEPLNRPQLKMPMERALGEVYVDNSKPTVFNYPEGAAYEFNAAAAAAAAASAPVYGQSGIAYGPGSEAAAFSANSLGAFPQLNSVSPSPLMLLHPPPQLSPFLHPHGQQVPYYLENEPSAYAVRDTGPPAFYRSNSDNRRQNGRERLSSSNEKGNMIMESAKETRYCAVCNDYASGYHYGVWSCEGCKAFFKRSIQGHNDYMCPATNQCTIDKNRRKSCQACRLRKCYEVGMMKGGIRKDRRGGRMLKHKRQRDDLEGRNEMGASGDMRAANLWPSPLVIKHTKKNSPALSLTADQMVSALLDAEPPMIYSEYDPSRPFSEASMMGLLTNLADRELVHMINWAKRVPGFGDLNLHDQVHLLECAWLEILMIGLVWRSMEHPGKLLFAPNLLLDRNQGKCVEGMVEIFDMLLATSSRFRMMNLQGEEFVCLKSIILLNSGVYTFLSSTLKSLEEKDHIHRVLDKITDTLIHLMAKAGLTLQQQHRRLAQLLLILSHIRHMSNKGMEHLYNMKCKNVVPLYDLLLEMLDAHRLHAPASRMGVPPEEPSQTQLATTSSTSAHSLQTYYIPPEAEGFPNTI
# Outline: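 Filter scintillation counts of bound radioligand, measured 18 h post-dose, gave the readout; decreased signal relative to DMSO controls indicated displacement from mouse Era. Primary screen ran in duplicate at 25 uM; active chemicals were retested across concentrations.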
# [2] = target: Agonist Androgen Response Element (ARE), AR (gene 367) (UniProt P10275); test: OT_AR_ARELUC_AG_1440: Odyssey Thera (OT) 24-hour CHO-K1 Luciferase Assay for Agonist Androgen Response Element (ARE) (AID 2283379)
# Agonist Androgen Response Element (ARE), AR (gene 367), sequence (P10275 whole entry, looked up): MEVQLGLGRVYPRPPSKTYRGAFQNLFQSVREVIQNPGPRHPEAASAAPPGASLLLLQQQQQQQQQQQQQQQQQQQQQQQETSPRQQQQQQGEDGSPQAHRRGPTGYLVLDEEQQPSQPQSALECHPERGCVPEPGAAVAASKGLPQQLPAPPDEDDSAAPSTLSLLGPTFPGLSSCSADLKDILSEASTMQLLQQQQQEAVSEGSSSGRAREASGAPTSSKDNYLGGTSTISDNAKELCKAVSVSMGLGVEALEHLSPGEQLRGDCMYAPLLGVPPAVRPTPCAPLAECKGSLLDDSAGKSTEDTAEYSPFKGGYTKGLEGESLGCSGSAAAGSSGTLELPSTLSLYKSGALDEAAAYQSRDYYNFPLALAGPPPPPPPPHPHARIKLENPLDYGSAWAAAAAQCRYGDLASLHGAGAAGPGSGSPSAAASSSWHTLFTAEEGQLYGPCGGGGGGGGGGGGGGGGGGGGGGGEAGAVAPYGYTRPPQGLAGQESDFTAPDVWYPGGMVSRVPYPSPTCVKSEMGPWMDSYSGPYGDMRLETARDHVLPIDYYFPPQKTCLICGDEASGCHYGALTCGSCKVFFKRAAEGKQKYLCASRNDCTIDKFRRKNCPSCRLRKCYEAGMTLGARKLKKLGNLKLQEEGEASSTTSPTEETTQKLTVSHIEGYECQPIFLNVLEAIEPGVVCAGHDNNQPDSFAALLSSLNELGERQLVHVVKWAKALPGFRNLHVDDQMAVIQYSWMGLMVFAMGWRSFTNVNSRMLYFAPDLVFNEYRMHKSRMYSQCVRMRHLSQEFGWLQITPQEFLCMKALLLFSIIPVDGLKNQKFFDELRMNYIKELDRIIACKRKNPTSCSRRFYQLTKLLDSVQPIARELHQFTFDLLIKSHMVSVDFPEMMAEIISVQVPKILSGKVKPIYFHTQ
# Outline: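 CHO-K1 cells carrying an ARE-driven luciferase reporter were exposed to compounds for 24 h. Luminescence was then read after adding a D-luciferin/ATP mix, and activity was scored as a gain in signal over DMSO vehicle.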
# [3] = target: Estrogen receptor (Homo sapiens) (UniProt P03372); test: OT_ERa_GFPERaERE_0480: Odyssey Thera (OT) 8-hour HeLa Transcription Induction Assay for Estrogen Receptor (AID 2283381; active = hit-call score of the fitted dose curve at least 0.9, where 1 is the maximum; inactive = score below 0.9)
# Estrogen receptor (Homo sapiens), sequence (P03372 whole entry, looked up): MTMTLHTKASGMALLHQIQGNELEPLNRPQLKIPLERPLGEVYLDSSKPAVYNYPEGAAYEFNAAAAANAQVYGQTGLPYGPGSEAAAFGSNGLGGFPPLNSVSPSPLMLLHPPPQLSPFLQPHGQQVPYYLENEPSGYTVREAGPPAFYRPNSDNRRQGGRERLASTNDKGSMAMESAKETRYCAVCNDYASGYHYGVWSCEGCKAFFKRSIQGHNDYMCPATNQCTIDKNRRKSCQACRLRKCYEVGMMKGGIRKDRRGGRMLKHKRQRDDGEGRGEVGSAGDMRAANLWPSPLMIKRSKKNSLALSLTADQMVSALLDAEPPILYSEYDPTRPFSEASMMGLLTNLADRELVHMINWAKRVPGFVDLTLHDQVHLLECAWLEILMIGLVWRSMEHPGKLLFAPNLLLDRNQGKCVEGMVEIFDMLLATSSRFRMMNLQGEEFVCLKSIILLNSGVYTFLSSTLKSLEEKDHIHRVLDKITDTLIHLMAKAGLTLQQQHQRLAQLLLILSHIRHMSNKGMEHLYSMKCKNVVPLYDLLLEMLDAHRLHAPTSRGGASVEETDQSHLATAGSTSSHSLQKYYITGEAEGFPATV
# Outline: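 HeLa cells expressing GFP reporter under estrogen response element, imaged 8 h after dosing. GFP induction quantified by high-content fluorescence microscopy image analysis; gain of signal fitted versus DMSO.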
# [4] = target: Estrogen receptor (Homo sapiens) (UniProt P03372); test: OT_ERa_GFPERaERE_0120: Odyssey Thera (OT) 2-hour HeLa Transcription Induction Assay for Estrogen Receptor (AID 2283382)
# Outline: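 HeLa cells were dosed for 2 h, then GFP reporter induction was quantified by fluorescence microscopy with high-content image analysis. Gain of signal fitted against DMSO baseline.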
# [5] = target: Retinoic acid receptor RXR-alpha (Homo sapiens) (UniProt P19793); test: OT_NURR1_NURR1RXRa_0480: Odyssey Thera (OT) 8-hour HEK293T Protein Complementation Assay for Nurr1/retinoid X receptor (RXR) (AID 2283385)
# Retinoic acid receptor RXR-alpha (Homo sapiens), sequence (P19793 whole entry, looked up, the tested form may be a part): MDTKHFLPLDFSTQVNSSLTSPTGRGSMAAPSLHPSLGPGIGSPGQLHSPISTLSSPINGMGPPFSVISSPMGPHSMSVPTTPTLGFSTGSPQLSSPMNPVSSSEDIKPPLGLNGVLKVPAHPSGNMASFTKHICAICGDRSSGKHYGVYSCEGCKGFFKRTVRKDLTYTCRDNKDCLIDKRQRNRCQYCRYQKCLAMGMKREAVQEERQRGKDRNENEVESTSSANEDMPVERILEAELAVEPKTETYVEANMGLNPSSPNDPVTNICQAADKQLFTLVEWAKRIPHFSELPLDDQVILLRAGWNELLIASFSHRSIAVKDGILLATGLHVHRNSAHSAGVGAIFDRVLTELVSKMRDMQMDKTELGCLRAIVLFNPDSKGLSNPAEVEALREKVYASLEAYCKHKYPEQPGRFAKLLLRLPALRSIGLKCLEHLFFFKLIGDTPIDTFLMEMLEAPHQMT
# Outline: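 HEK293T cells expressing Nurr1 and RXRα fused to reporter fragments (protein-fragment complementation); fluorescence measured 8 h after dosing. Gain of signal fitted relative to DMSO.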
# [6] = target: Retinoic acid receptor RXR-alpha (Homo sapiens) (UniProt P19793); test: OT_NURR1_NURR1RXRa_1440: Odyssey Thera (OT) 24-hour HEK293T Protein Complementation Assay for Nurr1/retinoid X receptor (RXR) (AID 2283386)
# Outline: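 HEK293T protein-fragment complementation of Nurr1 and RXRα fused to reporter fragments; compounds 24 h. Fluorescence gain from reconstituted reporter fitted versus DMSO.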
# [7] = target: Estrogen receptor beta (Homo sapiens) (UniProt Q92731); test: OT_ER_ERbERb_1440: Odyssey Thera (OT) 24-hour HEK293T Protein-Complementation Assay for Estrogen Receptor-beta/-beta Homodimer (AID 2283380);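 note: scored as signal increase over DMSO baseline for both agonists and antagonists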
# Estrogen receptor beta (Homo sapiens), sequence (Q92731 whole entry, looked up, the tested form may be a part): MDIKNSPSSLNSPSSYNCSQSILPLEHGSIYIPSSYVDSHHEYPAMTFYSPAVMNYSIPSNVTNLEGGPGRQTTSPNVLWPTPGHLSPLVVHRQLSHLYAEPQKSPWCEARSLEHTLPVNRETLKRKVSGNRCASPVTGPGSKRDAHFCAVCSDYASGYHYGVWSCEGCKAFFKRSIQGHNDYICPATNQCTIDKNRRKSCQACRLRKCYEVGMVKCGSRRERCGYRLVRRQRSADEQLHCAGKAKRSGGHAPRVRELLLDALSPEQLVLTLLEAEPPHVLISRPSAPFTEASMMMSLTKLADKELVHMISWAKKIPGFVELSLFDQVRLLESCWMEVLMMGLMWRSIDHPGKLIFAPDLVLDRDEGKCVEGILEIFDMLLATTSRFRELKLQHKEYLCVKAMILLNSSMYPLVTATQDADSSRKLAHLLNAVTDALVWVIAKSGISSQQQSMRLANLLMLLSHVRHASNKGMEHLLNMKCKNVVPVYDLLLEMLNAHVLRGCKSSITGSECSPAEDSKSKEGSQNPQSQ
# Outline: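 HEK293T cells stably expressing ER beta LBD (aa 310-547) homodimer fragment-complementation reporter, dosed 24 h. Cells formaldehyde-fixed, Draq5-stained; gain in nuclear (agonist) or nuclear plus cytoplasmic (antagonist) fluorescence versus DMSO read by laser scanning cytometry.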
# [8] = target: Bile acid receptor (Homo sapiens) (UniProt Q96RI1); test: OT_FXR_FXRSRC1_0480: Odyssey Thera (OT) 8-hour HEK293T Protein-Complementation Assay for Farnesoid X receptor/SRC-1 Co-activator (AID 2283383)
# Bile acid receptor (Homo sapiens), sequence (Q96RI1 whole entry, looked up, the tested form may be a part): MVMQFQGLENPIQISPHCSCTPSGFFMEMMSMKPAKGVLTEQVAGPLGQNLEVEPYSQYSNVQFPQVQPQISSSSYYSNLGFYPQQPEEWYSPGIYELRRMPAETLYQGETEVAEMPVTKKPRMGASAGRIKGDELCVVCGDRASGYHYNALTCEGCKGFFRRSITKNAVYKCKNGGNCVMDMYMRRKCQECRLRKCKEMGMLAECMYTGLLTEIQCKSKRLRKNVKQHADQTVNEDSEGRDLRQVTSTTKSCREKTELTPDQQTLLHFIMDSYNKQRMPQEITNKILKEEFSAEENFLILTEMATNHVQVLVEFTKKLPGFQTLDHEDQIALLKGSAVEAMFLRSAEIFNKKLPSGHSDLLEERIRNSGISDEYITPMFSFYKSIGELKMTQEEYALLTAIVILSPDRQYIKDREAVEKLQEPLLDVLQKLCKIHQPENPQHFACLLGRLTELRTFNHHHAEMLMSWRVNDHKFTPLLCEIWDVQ
# Outline: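 HEK293T protein-fragment complementation assay: FXR and SRC-1 coactivator are fused to reporter fragments, and their interaction restores a fluorescent reporter. Readout was taken 8 h after dosing, with gain of signal fit relative to DMSO.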
# [9] = target: Bile acid receptor (Homo sapiens) (UniProt Q96RI1); test: OT_FXR_FXRSRC1_1440: Odyssey Thera (OT) 24-hour HEK293T Protein-Complementation Assay for Farnesoid X receptor/SRC-1 Co-activator (AID 2283384)
# Outline: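 HEK293T cells, 24 h after chemical dosing. FXR–SRC-1 coactivator interaction read as fluorescence from protein-fragment complementation of a split reporter. Gain of signal fitted against DMSO baseline.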
# [10] = target: Norway rat Vesicular Monoamine Transporter (VMAT2), neurotransmitter transporter, Slc18a2 (gene 25549) (UniProt Q01827); test: NVS_TR_rVMAT2: NovaScreen (NVS) Transporter Assay for Norway rat Vesicular Monoamine Transporter (VMAT2), neurotransmitter transporter (AID 2283376);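 note: actives lower the bound radioligand signal below the DMSO level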
# Norway rat Vesicular Monoamine Transporter (VMAT2), neurotransmitter transporter, Slc18a2 (gene 25549), sequence (Q01827 whole entry, looked up): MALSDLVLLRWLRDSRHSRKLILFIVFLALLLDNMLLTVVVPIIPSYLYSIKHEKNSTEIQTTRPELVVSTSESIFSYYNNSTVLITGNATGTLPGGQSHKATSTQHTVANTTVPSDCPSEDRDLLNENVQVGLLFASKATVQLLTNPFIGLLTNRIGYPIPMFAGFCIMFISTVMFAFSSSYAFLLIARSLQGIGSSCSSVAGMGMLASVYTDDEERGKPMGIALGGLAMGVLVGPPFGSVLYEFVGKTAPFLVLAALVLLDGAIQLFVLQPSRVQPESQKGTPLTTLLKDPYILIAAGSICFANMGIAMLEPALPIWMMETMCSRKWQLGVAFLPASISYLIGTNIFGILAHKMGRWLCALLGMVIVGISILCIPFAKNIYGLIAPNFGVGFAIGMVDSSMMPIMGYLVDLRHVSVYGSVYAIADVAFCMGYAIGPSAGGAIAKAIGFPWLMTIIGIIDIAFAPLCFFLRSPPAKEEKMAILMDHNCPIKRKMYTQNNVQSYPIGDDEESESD
# Outline: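 Radioligand displacement binding on rat forebrain tissue preparation, filter-based scintillation read-out 1 hour after dosing. Primary screen in duplicate at 25 uM, then concentration series for actives; loss of signal versus DMSO.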
compound,measurement,setting,value
Nc1ccc(Br)cc1,outcome,[1],inactive
O=C1c2ccccc2C(=O)C1C(=O)C(c1ccccc1)c1ccc(Cl)cc1 (centres undefined),AC50,[1],1.12 µM (active)
same,outcome,[2],inactive
same,outcome,[3],inactive
same,outcome,[4],inactive
same,AC50,[5],50 µM (active)
same,AC50,[6],73.2 µM (active)
O=C(Cl)OCCOCCOC(=O)Cl,AC50,[1],6.49 µM (active)
Cc1cc(Cl)ccc1OCCCC(=O)O,outcome,[2],inactive
same,outcome,[7],inactive
same,outcome,[8],inactive
same,outcome,[9],inactive
same,outcome,[5],inactive
same,outcome,[6],inactive
O=C(N[C@H]1CN2CCC1CC2)c1ccc2c(c1)OCCO2,outcome,[10],inactive
same,outcome,[7],inactive
same,outcome,[5],inactive
same,outcome,[6],inactive
O=S1(=O)OC(c2cc(Br)c(O)c(Br)c2)(c2cc(Br)c(O)c(Br)c2)c2ccccc21,outcome,[1],inactive
same,AC50,[2],214 nM (active)
same,outcome,[7],inactive
same,outcome,[3],inactive
same,outcome,[4],inactive
same,outcome,[9],inactive
same,AC50,[5],71.9 µM (active)
same,AC50,[6],14.4 µM (active)
O=C(NC(=O)c1c(F)cccc1F)Nc1cc(Cl)c(OC(F)(F)C(F)C(F)(F)F)cc1Cl (centres undefined),outcome,[2],inactive
same,outcome,[7],inactive
same,outcome,[3],inactive
same,outcome,[4],inactive
same,AC50,[8],50 µM (active)
same,AC50,[9],43.7 µM (active)
same,AC50,[5],66.5 µM (active)
same,AC50,[6],50 µM (active)
CCOCn1c(-c2ccc(Cl)cc2)c(C#N)c(Br)c1C(F)(F)F,outcome,[1],inactive
same,AC50,[7],12.6 µM (active)
same,outcome,[3],inactive
same,outcome,[4],inactive
same,AC50,[8],12.3 µM (active)
same,AC50,[9],3.05 µM (active)
same,AC50,[5],9.59 µM (active)
same,AC50,[6],25.2 µM (active)
CCC[CH2][Sn]([Cl])([Cl])[CH2]CCC,outcome,[1],inactive
same,outcome,[7],inactive
same,AC50,[3],1.76 µM (active)
same,AC50,[4],3.3 µM (active)
O=C(NC(=O)c1c(F)cccc1F)Nc1cc(Cl)c(Oc2ncc(C(F)(F)F)cc2Cl)c(Cl)c1,outcome,[1],inactive
CCCCCCCCCCCCN(C)C,outcome,[10],inactive
same,outcome,[7],inactive
same,outcome,[3],inactive
same,outcome,[4],inactive
same,outcome,[8],inactive
same,outcome,[9],inactive
same,outcome,[6],inactive
COCCl,AC50,[2],1220 nM (active)
same,outcome,[7],inactive
same,outcome,[8],inactive
same,outcome,[9],inactive
N#Cc1cccnc1,outcome,[10],inactive
same,outcome,[7],inactive
same,outcome,[3],inactive
same,outcome,[4],inactive
same,outcome,[9],inactive
same,outcome,[5],inactive
same,outcome,[6],inactive
CC1CC(=O)O1 (centres undefined),outcome,[10],inactive
Oc1c(Br)cc(Br)cc1Br,outcome,[1],inactive
same,outcome,[7],inactive
same,outcome,[3],inactive
same,outcome,[4],inactive
same,outcome,[5],inactive
same,outcome,[6],inactive
CC(O)(CS(=O)(=O)c1ccc(F)cc1)C(=O)Nc1ccc(C#N)c(C(F)(F)F)c1 (centres undefined),AC50,[1],0.026 µM (active)
same,AC50,[7],1.75 µM (active)
same,AC50,[3],12.8 µM (active)
same,outcome,[4],inactive
same,outcome,[6],inactive
Oc1cccc(-c2ccccc2)c1,outcome,[10],inactive
OCC(c1ccc(Cl)cc1)c1ccc(Cl)cc1,outcome,[1],inactive
O=[N+]([O-])c1ccc(Nc2ccccc2)cc1,outcome,[1],inactive
O=C(O)COc1cc(Cl)c(Cl)cc1Cl,outcome,[10],inactive
same,outcome,[2],inactive
same,outcome,[7],inactive
same,outcome,[8],inactive
same,outcome,[6],inactive
O=S1OC[C@@H]2[C@H](CO1)[C@]1(Cl)C(Cl)=C(Cl)[C@@]2(Cl)C1(Cl)Cl (some centres undefined),outcome,[1],inactive
same,outcome,[2],inactive
same,AC50,[3],12.6 µM (active)
same,outcome,[4],inactive
same,AC50,[8],43.3 µM (active)
same,AC50,[9],68.1 µM (active)
same,AC50,[5],91.8 µM (active)
same,outcome,[6],inactive
Oc1cc(Cl)c(Cl)cc1Cl,outcome,[10],inactive
same,AC50,[7],75.1 µM (active)
same,AC50,[5],78.3 µM (active)
same,outcome,[5],inactive
same,AC50,[6],81.6 µM (active) and 83.4 µM (active)
CC(C)(C1CCC(O)CC1)C1CCC(O)CC1 (centres undefined),outcome,[1],inactive
C=CC(Cl)CCl (centres undefined),outcome,[2],inactive
same,outcome,[7],inactive
same,outcome,[5],inactive
same,outcome,[6],inactive
CC(C)(C)c1cc([N+](=O)[O-])cc(C(C)(C)C)c1O,outcome,[1],inactive
COC(=O)c1cc(Oc2ccc(Cl)cc2Cl)ccc1[N+](=O)[O-],outcome,[1],inactive
O=C(CCl)Nc1ccccc1,outcome,[1],inactive
same,outcome,[2],inactive
same,outcome,[7],inactive
same,AC50,[3],84.8 µM (active)
same,outcome,[4],inactive
same,outcome,[8],inactive
CCOP(=O)(OCC)OC(=CCl)c1ccc(Cl)cc1Cl,AC50,[10],10.9 µM (active)
CC(C)N(C(=O)CCl)c1ccccc1,AC50,[1],6.48 µM (active)
same,outcome,[2],inactive
same,outcome,[7],inactive
same,outcome,[3],inactive
same,outcome,[4],inactive
[Cl][Sn]([c]1ccccc1)([c]1ccccc1)[c]1ccccc1,outcome,[10],inactive
CC(=Cc1ccccc1)[N+](=O)[O-],outcome,[1],inactive
same,outcome,[2],inactive
same,outcome,[7],inactive
same,AC50,[3],16.6 µM (active)
same,AC50,[4],19.8 µM (active)
N#CCC#N,outcome,[2],inactive
same,outcome,[7],inactive
same,outcome,[3],inactive
same,outcome,[4],inactive
C=CC(=O)[O][Sn]([CH2]CCC)([CH2]CCC)[CH2]CCC,outcome,[1],inactive
O=c1[nH]c2ccccc2n1C1CCN(CCCC(c2ccc(F)cc2)c2ccc(F)cc2)CC1,outcome,[1],inactive
CCCCCCCCCCCCOS(=O)(=O)O,outcome,[10],inactive
same,outcome,[5],inactive
same,outcome,[6],inactive
CNC(=O)O/N=C/C(C)(C)S(C)(=O)=O,AC50,[2],623 nM (active)
same,outcome,[7],inactive
same,outcome,[3],inactive
same,outcome,[4],inactive
same,outcome,[6],inactive
O=S(=O)(Oc1ccc(Cl)cc1)c1ccc(Cl)cc1,outcome,[1],inactive
O=[N+]([O-])c1ccc(Cl)c([N+](=O)[O-])c1,outcome,[2],inactive
